Assay [1] addresses Thyrotropin receptor (Homo sapiens) (UniProt P16473). Kind of assay: qHTS assay to identify small molecule agonists of the thyroid stimulating hormone receptor (TSHR) signaling pathway (AID 1224843; calls by dose curve; also: nearly all actives have a fitted effect of over 45% in size). Put shortly:
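HEK293/TSHR, 800 cells/well; cpd 30 min RT; add cAMP-d2 + anti-cAMP-cryptate, 1 h RT; fluorescence read on plate reader. 15-pt titration, n=3.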
(In general: In qHTS, concentration-response curves come from the screen itself.)

Assay [2] can be described thus: qHTS assay to identify small molecule agonists of the hypoxia (HIF-1) signaling pathway - cell viability counter screen (AID 1224844; calls by dose curve; also: nearly all actives have a fitted effect of over 50% in size; also: potency is read from the fitted curve at half-maximal effect). An outline of the steps: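 HRE-bla ME-180; 0.5% dFBS; cpd 17 h, 37C, 5% CO2; CellTiter-Glo lum., 30 min RT, post-FRET read, same wells.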
Assay [3] is described as follows: qHTS assay to identify small molecule agonists of the hypoxia (HIF-1) signaling pathway (AID 1224846; active = well fitted activation curve with a large enough effect in the signal ratio in the repeat runs, not every such curve was filed as active; the % refers to the signal ratio). An outline of the steps: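 Reporter induction in HRE-bla ME-180 cells is taken as agonism: cells sit 5 hrs after plating, receive compounds or DMSO only, incubate 17 hrs at 37C under 5% CO2, and are loaded with CCF4-AM for beta-lactamase FRET measurement.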
A short description of assay [4]: qHTS assay to identify small molecule agonists of H2AX - cell viability counter screen (AID 1224847; calls by dose curve; also: top concentration of the series differs between compounds; nearly all actives have a fitted effect of over 30% in size). An outline of the steps:
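Read-out: CellTiter-Glo luminescence, 30 min RT. Cells: wild-type CHO-K1, 1000/well, 10% FBS, plated overnight at 37C. Treatment: 15 concentrations, 3 hr, 37C, 0.76% DMSO.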

The nature of assay [5]: qHTS RealTime-Glo MT Cell Viability Assay in HepG2 cells - 24 hour (AID 1224867). Also: nearly all actives have a fitted effect of over 50% in size. Put shortly: (§1)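 Real-time, nonlytic viability: 600 HepG2 cells/well mixed with NanoLuc enzyme plus prosubstrate; 5 h settle, compound (DMSO) added by pintool; luminescence monitored over 40 h at 37 C.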
The nature of assay [6]: qHTS RealTime-Glo MT Cell Viability Assay in HEK293 cells - 32 hour (AID 1224868). Also: nearly all actives have a fitted effect of over 50% in size. Also: potency is read from the fitted curve at half-maximal effect. Put shortly: (§2)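 Cells + reagent dispensed (600 cells/well, HEK293) → 5 h at 37 C/5% CO2 → 23 nL compound in DMSO pinned → 40 h at 37 C → luminescence read at 0, 8, 16, 24, 32, 40 h.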
The nature of assay [7]: A CellTox Green Cytotoxicity Assay to monitor cytotoxicity in HEK293 cells - 0 hour (AID 1224869). Also: nearly all actives have a fitted effect of over 50% in size. Put shortly: (§3)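 Tox21 screen in HEK293: membrane-impermeant cyanine dye fluoresces on binding dead-cell DNA; compound pinned 5 h post-seeding, plates held at 37 C, signal read repeatedly through 40 h.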
Assay [8] in a line: qHTS RealTime-Glo MT Cell Viability Assay in HepG2 cells - 40 hour (AID 1224870). Also: nearly all actives have a fitted effect of over 50% in size. An outline of the steps:
(§4)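 HepG2 cells (600/well) mixed with RealTime-Glo MT reagent, settled 5 h at 37 C/5% CO2 before compound addition. Nonlytic NanoLuc luminescence from viable-cell prosubstrate reduction read repeatedly during 40 h treatment at 37 C.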

Assay [9] in a line: A CellTox Green Cytotoxicity Assay to monitor cytotoxicity in HEK293 cells - 40 hour (AID 1224871). Also: nearly all actives have a fitted effect of over 45% in size. Also: potency is read from the fitted curve at half-maximal effect. Put shortly:
as §3

Assay [10] in a line: qHTS RealTime-Glo MT Cell Viability Assay in HEK293 cells - 16 hour (AID 1224872). Also: nearly all actives have a fitted effect of over 50% in size. Also: potency is read from the fitted curve at half-maximal effect. An outline of the steps:
as §2

Assay [11] can be described thus: qHTS RealTime-Glo MT Cell Viability Assay in HepG2 cells - 8 hour (AID 1224873). Also: nearly all actives have a fitted effect of over 55% in size. An outline of the steps:
as §4

A short description of assay [12]: qHTS RealTime-Glo MT Cell Viability Assay in HEK293 cells - 40 hour (AID 1224874). Also: nearly all actives have a fitted effect of over 50% in size. Also: potency is read from the fitted curve at half-maximal effect. The conditions noted are these: RealTime-Glo luminescence; max response: active compounds read low. An outline of the steps: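 HEK293 + NanoLuc + prosubstrate, 600 cells/well; 5 h, 37 C/5% CO2; compound 23 nL in DMSO by pintool; 37 C; luminescence read at 0, 8, 16, 24, 32 and 40 h time points.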

A short description of assay [13]: A CellTox Green Cytotoxicity Assay to monitor cytotoxicity in HEK293 cells - 24 hour (AID 1224875). Also: nearly all actives have a fitted effect of over 45% in size. Also: potency is read from the fitted curve at half-maximal effect. Put shortly: as §3
The nature of assay [14]: A CellTox Green Cytotoxicity Assay to monitor cytotoxicity in HepG2 cells - 16 hour (AID 1224876). Also: nearly all actives have a fitted effect of over 45% in size. Also: potency is read from the fitted curve at half-maximal effect. An outline of the steps: (§5)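 Measurements at 0, 8, 16, 24, 32 and 40 h of treatment captured CellTox Green fluorescence in HepG2 cells that had been co-plated with reagent and preincubated 5 h at 37 C/5% CO2.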
Assay [15] can be described thus: qHTS RealTime-Glo MT Cell Viability Assay in HepG2 cells - 32 hour (AID 1224877). Also: nearly all actives have a fitted effect of over 55% in size. An outline of the steps:
as §1

Assay [16] is described as follows: A CellTox Green Cytotoxicity Assay to monitor cytotoxicity in HepG2 cells - 24 hour (AID 1224878). Also: nearly all actives have a fitted effect of over 45% in size. Also: potency is read from the fitted curve at half-maximal effect. Put shortly: as §5
Assay [17] is described as follows: A CellTox Green Cytotoxicity Assay to monitor cytotoxicity in HepG2 cells - 40 hour (AID 1224879). Also: nearly all actives have a fitted effect of over 40% in size. Also: potency is read from the fitted curve at half-maximal effect. An outline of the steps: as §5
A short description of assay [18]: qHTS assay to identify small molecule antagonists of the estrogen related receptor (ERR) signaling pathway from Tox21 library (AID 1224848). Also: nearly all actives have a fitted effect of over 50% in size. Also: potency is read from the fitted curve at half-maximal effect. Put shortly: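 Compounds dissolved in DMSO are pin-transferred onto ERR reporter cells (2,000 per well) that have settled for 6 h at 37 C. Plates then incubate 18 h at 37 C before ONE-Glo luciferase reagent and a luminescence read 30 min later.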

Assay [19] is described as follows: qHTS assay to identify small molecule agonists of the estrogen related receptor (ERR) signaling pathway from Tox21 library (AID 1224849; calls by dose curve; also: nearly all actives have a fitted effect of over 15% in size). The conditions noted are these: ERR reporter cell line, ONE-Glo luciferase, 18 h; at 92.4 µM (top of the series) unless noted. Put shortly:
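Tox21 compounds tested for ERR agonism in an NTP reporter cell line: 18 h treatment at 37 C, then ONE-Glo luminescence.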

A short description of assay [20]: qHTS assay to identify small molecule agonists of H2AX (AID 1224845; active = well fitted activation curve with a large enough effect in the signal ratio in the repeat runs, not every such curve was filed as active; the % refers to the signal ratio). An outline of the steps:
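Wild-type CHO-K1 cells, plated overnight, exposed 3hr at 37C to 15 concentrations (0.76% DMSO final). Lysed, then HTRF anti-pH2AX (S139) cryptate and anti-H2AX-d2 antibodies, 24 hr room temperature; 665/620 nm emission read.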

Structures are written as SMILES. A number with no mark means an inactive call. Inconclusive results are not listed. Activity calls are given as the source filed them. Unless noted, calls follow the shape of the dose curve; as a rule, active = well fitted curve in the direction sought with a large enough effect in the repeat runs; inconclusive = weak or mixed curves; inactive = no such curve, though single readings can be large; an effect the other way counts as inactive or inconclusive.
% is scaled to controls: 0 for no effect and ±100 for the full control effect.

Chain of Thyrotropin receptor (Homo sapiens) (P16473 whole entry, looked up): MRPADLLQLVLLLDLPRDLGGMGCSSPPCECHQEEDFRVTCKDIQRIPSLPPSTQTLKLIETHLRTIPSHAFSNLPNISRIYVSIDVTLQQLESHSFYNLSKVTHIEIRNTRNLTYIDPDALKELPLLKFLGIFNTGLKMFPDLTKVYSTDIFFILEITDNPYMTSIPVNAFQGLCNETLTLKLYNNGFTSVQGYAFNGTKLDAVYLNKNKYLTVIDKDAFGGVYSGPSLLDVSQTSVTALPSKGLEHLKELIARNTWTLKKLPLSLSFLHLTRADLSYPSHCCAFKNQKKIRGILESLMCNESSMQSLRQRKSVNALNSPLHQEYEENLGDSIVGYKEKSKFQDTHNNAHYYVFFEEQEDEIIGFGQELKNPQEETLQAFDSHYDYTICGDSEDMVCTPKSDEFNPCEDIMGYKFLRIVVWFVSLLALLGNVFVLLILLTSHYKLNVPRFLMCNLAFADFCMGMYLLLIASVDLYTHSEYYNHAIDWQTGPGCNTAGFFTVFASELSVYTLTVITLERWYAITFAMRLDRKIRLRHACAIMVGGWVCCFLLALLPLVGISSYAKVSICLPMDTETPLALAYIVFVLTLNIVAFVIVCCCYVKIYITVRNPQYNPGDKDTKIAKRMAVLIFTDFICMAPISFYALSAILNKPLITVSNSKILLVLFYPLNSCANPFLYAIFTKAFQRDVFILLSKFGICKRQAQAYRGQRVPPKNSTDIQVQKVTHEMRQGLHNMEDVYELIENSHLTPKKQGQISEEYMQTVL

Turning to `CO[C@@H]1COCC[C@@H]1N[C@@H]1CC[C@@](C(=O)N2CCc3ncc(C(F)(F)F)cc3C2)(C(C)C)C1`, the Potency entry in assay [1], in assay [2], in assay [4], in assay [7], in [8] and in assay [9] was “inactive” each time. Besides, the Potency entry in assay [13], in assay [14], in assay [15], in assay [16] and in assay [17] was “inactive” in each case. For the same compound, the compound was classed as inactive in [3], in assay [5] and in [11]. Besides, the Potency in assay [6] was 15.4 µM (active); in [10], 17.3 µM (active); in [12], 17.3 µM (active).

As to `OCCOc1cccc(OCCO)c1`, the Potency result in assay [1], in [2], in assay [4], in [18], in assay [6] and in assay [9] was “inactive” each time. The Potency entry in [10], in assay [13], in assay [14], in [15], in assay [16] and in assay [17] was “inactive” in each case. In addition, the compound was called inactive in assay [3], in assay [5] and in assay [11]. The activity change, positive = activation in assay [19] is 0.271%. Further, in [12], the max response is 12.3%.

`Cc1c(Cl)cccc1Nc1ccccc1C(=O)O`: the Potency entry in [1], in assay [2], in assay [20], in assay [4], in assay [6] and in [7] was “inactive” in each case. The Potency result in assay [8], in assay [9], in [10], in assay [13], in [14] and in assay [15] was “inactive” throughout. The Potency entry in assay [17] was “inactive”. Besides, the call in assay [5] and in [11] was inactive. Also, in assay [12], the max response was -5.01%.

Take `CCCC(=O)OCCC(C)C`: the Potency entry in assay [1], in assay [2], in assay [4], in assay [6], in assay [7] and in [8] was “inactive” throughout. In addition, the Potency result in assay [10], in [13], in assay [14], in [15], in assay [16] and in assay [17] was “inactive” in each case. Also, the compound was classed as inactive in assay [3], in assay [5] and in assay [11]. In addition, the max response in [12] is -1.39%.

Take `NC(=O)c1ccccc1C(N)=O`: the Potency result in [1], in [4], in assay [8] and in assay [15] was “inactive” throughout. Moreover, the Potency in assay [2] was 49.2 µM (active); in [18], 48.8 µM (active); in [6], 31 µM (active); in [9], 49.2 µM (active); in assay [12] it was 31 µM (active); in assay [13], 49.2 µM (active). The Potency in assay [14] was 55.2 µM (active); in [16] it was 55.2 µM (active); in assay [17], 49.2 µM (active). The compound was classed as inactive in [3], in assay [5] and in [11]. Moreover, the activity change, positive = activation in assay [19] was -52.8%.

As to `CC(C)CCCCCCCOC(=O)c1ccc(C(=O)OCCCCCCCC(C)C)c(C(=O)OCCCCCCCC(C)C)c1`, the Potency entry in assay [1], in assay [2], in assay [4], in [18], in assay [6] and in assay [7] was “inactive” throughout. In addition, the Potency entry in assay [9], in [10], in assay [13], in assay [14], in assay [15] and in assay [17] was “inactive” throughout. The result in [3], in assay [5] and in [11] was inactive. Further, the activity change, positive = activation in assay [19] was -6.08%. Besides, in assay [12], the max response is 11.4%.

Take `C[C@H](CN1CCCC1)C(=O)c1ccc(C(F)(F)F)cc1`: the Potency result in assay [1], in assay [2] and in [20] was “inactive” each time. Moreover, the call in assay [3] and in assay [11] was inactive. The Potency in assay [14] and in [17] was 21.3 µM (active) each time.

For `O=C(c1ccco1)N1CCNCC1`, the Potency result in assay [1], in assay [2], in assay [4], in assay [18], in assay [6] and in [7] was “inactive” each time. Also, the Potency result in assay [10], in [13], in assay [14], in assay [15], in assay [16] and in assay [17] was “inactive” throughout. For the same compound, the call in assay [3], in assay [5] and in assay [11] was inactive. For the same compound, in [19], the activity change, positive = activation is 3.89% [at 42.5 µM]. Further, in [12], the max response is 3.57%.
